Several values for one entry are separate records, joined by “and”; a condition that tells them apart may be missing. Identical values can stand only once. In all, about 5,500 compounds went through this assay and about 2,000 (36%) were called active. About 18% were inconclusive and are not listed. Cut-off read from the data, not from the text of the source: active = normalized growth mostly below about 0.91 (no sharp cut-off); inconclusive = no clear call, values can overlap the other calls; inactive = mostly above about 0.92. The list shows a part of the results.
Assay: chemical genetic growth profiling, strain panel (AID 1159580);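 note: tested at 20 µM; growth read once vehicle control cultures reached saturation at 30 °C; 1 = growth at the plate median or of vehicle wells; lower values mean less growth of the strain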
Settings: S. cerevisiae deletion strains, growth OD

Measured: normalized growth

C[C@]12CC[C@H](O)C[C@H]1CCC1C2CC[C@]2(C)[C@@H](C3=CC(=O)OC3)[C@@H](O)C[C@]12O (stereo partly drawn)
inactive: locus YBR021W, strain FUR4, stronger effect = lower value 1.02 | locus YBR229C, strain ROT2, stronger effect = lower value 1.02 | locus YCL029C, strain bik1, stronger effect = lower value 1.01 | locus YDL035C, strain GPR1, stronger effect = lower value 1.08 | locus YDL074C, strain BRE1, stronger effect = lower value 1.1 | locus YDL101C, strain DUN1, stronger effect = lower value 1.02 | locus YDL185W, strain tfp1, stronger effect = lower value 0.974 | locus YDL192W, strain arf1, stronger effect = lower value 1.02 | locus YDR101C, strain arx1, stronger effect = lower value 1 | locus YDR150W, strain NUM1, stronger effect = lower value 1.03 | locus YDR162C, strain NBP2, stronger effect = lower value 1.03 | locus YDR318W, strain mcm21, stronger effect = lower value 0.998 | locus YDR388W, stronger effect = lower value 0.984 | locus YDR502C, strain sam2, stronger effect = lower value 1.01 | locus YEL061C, strain CIN8, stronger effect = lower value 1.02 | locus YER110C, stronger effect = lower value 0.997 | locus YER155C, strain BEM2, stronger effect = lower value 1 | locus YER167W, strain BCK2, stronger effect = lower value 1.02 | locus YGL078C, strain dbp3, stronger effect = lower value 0.982 | locus YGL086W, strain mad1, stronger effect = lower value 1 | locus YGL248W, strain PDE1, stronger effect = lower value 1.05 | locus YGR078C, strain PAC10, stronger effect = lower value 1.03 | locus YGR135W, strain pre9, stronger effect = lower value 1 | locus YGR229C, strain SMI1, stronger effect = lower value 1.13 | locus YGR252W, strain gcn5, stronger effect = lower value 0.962 | locus YHR030C, strain SLT2, stronger effect = lower value 1 | locus YHR079C, strain IRE1 (second series), stronger effect = lower value 0.983 | locus YHR079C, strain IRE1, stronger effect = lower value 0.982 | locus YHR094C, strain hxt1, stronger effect = lower value 0.982 | locus YHR129C, strain ARP1, stronger effect = lower value 1.03 | locus YHR200W, strain rpn10, stronger effect = lower value 0.995 | locus YIL066C, strain RNR3, stronger effect = lower value 1.03 | locus YIL073C, strain SPO22, stronger effect = lower value 1.07 | locus YIL125W, strain kgd1, stronger effect = lower value 1.02 | locus YIR030C, strain dcg1, stronger effect = lower value 0.994 | locus YJL095W, strain BCK1, stronger effect = lower value 1.07 and 0.981 | locus YJL134W, strain LCB3, stronger effect = lower value 1.02 | locus YJL168C, strain set2, stronger effect = lower value 0.975 | locus YJL187C, strain SWE1 (second series), stronger effect = lower value 1.04 | locus YJR043C, strain POL32, stronger effect = lower value 1.06 | locus YJR066W, strain TOR1, stronger effect = lower value 0.968 | locus YKL009W, strain mrt4, stronger effect = lower value 1.01 | locus YKL068W, stronger effect = lower value 0.994 | locus YKL085W, strain MDH1 (second series), stronger effect = lower value 0.996 | locus YKL085W, strain MDH1, stronger effect = lower value 0.996 | locus YKL190W, strain CNB1, stronger effect = lower value 1.02 | locus YKR001C, strain vps1, stronger effect = lower value 1.03 | locus YLR039C, strain RIC1, stronger effect = lower value 1.15 | locus YLR058C, strain SHM2, stronger effect = lower value 1.04 | locus YLR102C, strain apc9, stronger effect = lower value 0.989 | locus YLR113W, strain HOG1, stronger effect = lower value 0.975 | locus YLR262C, strain YPT6, stronger effect = lower value 1.16 | locus YLR268W, strain sec22, stronger effect = lower value 1 | locus YLR330W, strain CHS5, stronger effect = lower value 1.02 | locus YLR342W, strain FKS1 (second series), stronger effect = lower value 1.05 | locus YLR371W, strain rom2, stronger effect = lower value 1 | locus YLR418C, strain cdc73, stronger effect = lower value 1.01 | locus YML016C, strain PPZ1, stronger effect = lower value 1.03 | locus YML032C, strain rad52, stronger effect = lower value 1 | locus YML124C, strain tub3, stronger effect = lower value 0.987 | locus YMR078C, strain ctf18, stronger effect = lower value 0.986 | locus YMR223W, strain ubp8, stronger effect = lower value 1 | locus YMR307W, strain GAS1, stronger effect = lower value 1.19 | locus YNL067W, strain RPL9B, stronger effect = lower value 1.01 | locus YNL153C, strain GIM3, stronger effect = lower value 1.04 | locus YNL183C, strain NPR1, stronger effect = lower value 0.93 | locus YNL233W, strain BNI4, stronger effect = lower value 1.06 | locus YNL250W, strain rad50, stronger effect = lower value 1.01 | locus YNL271C, strain bni1, stronger effect = lower value 0.999 | locus YNL298W, strain CLA4, stronger effect = lower value 0.994 | locus YNL307C, strain MCK1, stronger effect = lower value 0.98 | locus YNR052C, strain pop2, stronger effect = lower value 0.987 | locus YOL006C, strain TOP1, stronger effect = lower value 1.27 | locus YOL012C, strain htz1 1.03 | locus YOL147C, strain pex11, stronger effect = lower value 0.993 | locus YOR061W, strain CKA2, stronger effect = lower value 1.03 | locus YOR069W, strain VPS5, stronger effect = lower value 1.02 | locus YOR136W, strain idh2, stronger effect = lower value 0.991 | locus YOR144C, strain elg1, stronger effect = lower value 0.989 | locus YOR184W, strain ser1, stronger effect = lower value 1.05 | locus YOR231W, strain MKK1, stronger effect = lower value 0.982 | locus YOR316C, strain cot1, stronger effect = lower value 1 | locus YPL256C, strain CLN2, stronger effect = lower value 1.03 | locus YPR119W, strain clb2, stronger effect = lower value 0.982 | locus YPR141C, strain kar3, stronger effect = lower value 0.997 | locus YPR163C, strain tif3, stronger effect = lower value 0.997 | locus YPR167C, strain met16, stronger effect = lower value 0.99 | strain wtn01, stronger effect = lower value 1.02

— PubChem BioAssay AID1159580 (chemical genetic matrix, 2015)
